Screens (PubChem)
Only some compounds are listed: those with a hit (about 2.8% of all), similar ones and a draw of the others.
CF NFkB inh: cystic fibrosis NF-kB activation inhibition; KKLEB NF-kB-GFP reporter, PAF-induced, GFP fluorescence overnight; inhibition, % at 5 µM; 360,000 compounds, 0.86% hits; AID 588850;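 active = at least 50% inhibition at 5 µM, scaled per plate between neutral and stimulator controls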;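 note: PAF is a Pseudomonas aeruginosa culture filtrate used as stimulus; plate controls were PAF-stimulated DMSO wells for no effect and unstimulated DMSO wells for full effect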
HIF-2a inh: blocks HIF-2a reporter activity; 786-0 RCC cells HIF-2a reporter, luciferase luminescence, overnight; inhibition, % at 18.8 µM; 360,000 compounds, 0.72% hits; AID 624352;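 active = inhibition of the luminescence signal of 40% or more relative to plate controls, in a single-dose primary screen at 18.75 µM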
TRPM1 prom inh: reduces MITF-dependent TRPM1 promoter luciferase signal; SK-MEL-5 TRPM1 promoter luciferase, 24 h; inhibition, % at 12.5 µM; 330,000 compounds, 0.83% hits; AID 488899;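 active = mean inhibition across replicates of 60% or more, whatever share of single replicates reaches that level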
Peg3 prom inh: Peg3 promoter activity inhibition; 360,000 compounds, 1.7% hits; HeLa PEG-Prom luciferase reporter, luminescence, overnight; inhibition, % at 20 µM;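 active = inhibition of at least 50% at 20 µM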
Beta2AR agonist: activates human beta-2 adrenergic receptor causing internalization | Am2.2-beta2AR cells, FAP receptor internalization, flow cytometry | response, % (no concentration beside the values) | 340,000 compounds, 0.43% hits | AID 504454;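 active = response above a set limit, near 3 SD of response in nonfluorescent compounds, cut at about 42% in these data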
Target sequence (P07550 whole entry, looked up): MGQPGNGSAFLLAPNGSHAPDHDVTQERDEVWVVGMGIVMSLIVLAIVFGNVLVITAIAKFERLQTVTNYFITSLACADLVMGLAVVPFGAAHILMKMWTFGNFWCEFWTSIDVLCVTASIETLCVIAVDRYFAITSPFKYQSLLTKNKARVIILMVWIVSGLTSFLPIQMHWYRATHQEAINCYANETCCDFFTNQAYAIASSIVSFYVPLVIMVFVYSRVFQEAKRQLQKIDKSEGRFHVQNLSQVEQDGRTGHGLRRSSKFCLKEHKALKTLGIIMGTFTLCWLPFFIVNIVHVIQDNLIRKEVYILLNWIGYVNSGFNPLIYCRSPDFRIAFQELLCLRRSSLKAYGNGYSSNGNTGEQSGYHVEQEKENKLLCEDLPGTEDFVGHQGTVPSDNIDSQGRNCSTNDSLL
KKLEB cytotox: counter-screen for CF NF-kB inhibitors: cytotoxicity; KKLEB CF airway cells viability, ATPlite luminescence, overnight; stronger effect = lower value; cells stimulated with P. aeruginosa culture filtrate; activity change (cytotoxicity), % at 5 µM; 360,000 compounds, 0.36% hits;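 active = corrected activity change at or below -50% at 5 µM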
Active calls of the source: *; . = no result shown.

SMILES	CF NFkB inh	HIF-2a inh	TRPM1 prom inh	Peg3 prom inh	Beta2AR agonist	KKLEB cytotox
COc1ccc([C@H]2CN(c3ccc(OC)cc3)C(=O)[C@@H]2CC(=O)Nc2ccccc2)cc1	-8	-97	.	-35	.	-8
Cc1cc(NC(=O)COC(=O)CCn2c(C)csc2=O)c([N+](=O)[O-])cc1C	-34	5	.	11	.	13
CCCCn1nnnc1C1(C)CCC(=O)N1c1ccc(N2CCOCC2)cc1 (stereo unspecified)	.	2	.	.	.	.
CC(=O)[C@@]1(O)CC[C@H]2[C@@H]3C[C@H](C)C4=CC(=O)C=C[C@]4(C)[C@@]3(F)[C@@H](O)C[C@@]21C	72*	22	-15	4	2	25
O=C(O)c1cccc(-c2noc(-c3cccc(Cl)c3)n2)c1	-5	79*	92*	54*	-2	-3
Fc1cccc(-c2nnn3c2nc(Cl)c2ccccc23)c1	26	-208	10	107*	29	0
O=C1NC(=O)/C(=C/c2cccc([N+](=O)[O-])c2)N1	-16	5	6	23	-1	5
C[C@@H]1CCCCO[C@H](CN(C)Cc2ccc3c(c2)OCO3)[C@@H](C)CN([C@H](C)CO)C(=O)c2cc(NC(=O)c3ccccc3)ccc2O1	18	-3	.	-7	.	-11
Cc1ccc(N2C(=O)c3cccc4c([N+](=O)[O-])ccc(c34)C2=O)c2cccnc12	20	20	74*	63*	17	-2
CN(C)c1ncc(C2=C(Cl)C(=O)C(N3CCCC3)=C(Cl)C2=O)s1	0	4	60	57*	76*	2
c1ccc(CNc2c3ccccc3nc3ccccc23)cc1	-85	44*	75*	97*	7	-29
CCOC(=O)CNS(=O)(=O)c1cc(-c2n[nH]c(=O)c3ccccc23)ccc1C	12	15	8	7	9	1
COc1cc(/C=C2\CCC(C3CCCC3)C2=O)cc(OC)c1OC (stereo unspecified)	-27	-196	-45	-71	-1	-8
COC(=O)[C@@]12C[C@@H](CC(=O)NCc3ccc(C)o3)C(=O)N(CCc3ccc(OC)c(OC)c3)C1=CCC(C)(C)C2	.	6	.	.	.	.
O=C(O)c1ccc(NC2=C/C(=N/S(=O)(=O)c3ccccc3)c3ccccc3C2=O)cc1	89*	44*	63*	10	23	-37
COc1ccc(NC(=O)c2cc(-c3cc(C)cc(C)c3O)n[nH]2)cc1Cl	33	-12	2	61*	9	-4
CCNc1ccc(Br)cc(C(=O)/C=C/c2c(Cl)cccc2Cl)c1=O	-8	68*	83*	104*	-83	5
Cc1noc(C)c1CSCC(=O)Nc1nc2c(F)cc(F)cc2s1	0	-96	-10	-54	12	10
COc1ccc(/C=C2\SC(=S)N(CCCC(=O)N3CCN(C)CC3)C2=O)cc1	-8	45*	2	-25	11	0
CCCCNS(=O)(=O)CCNCCc1ccccc1	7	-5	-10	7	1	-6
O=C(NN=C1CCCC1)c1[nH]c2ccc(Br)cc2c1-c1ccccc1	.	.	.	.	3	.
COc1ccccc1CCC(=O)OCC(=O)Nc1ccc(S(N)(=O)=O)cc1	2	10	11	9	1	1
Cc1ccc(S(=O)(=O)N(C(=O)c2ccncc2)c2ccc(OC(=O)c3ccncc3)c3ccccc23)c(C)c1	21	40	46	51*	5	-4
C[C@]12C(=O)N(c3ccc(C(F)(F)F)cc3)C(=O)N1[C@H]1c3ccccc3OC[C@@H]1[C@H]2c1ccccc1	60*	8	-11	6	3	-22
NC(=S)NN=Cc1nccc2ccccc12	87*	-155	38	-58	-2	-74*
SMILES	CF NFkB inh	HIF-2a inh	TRPM1 prom inh	Peg3 prom inh	Beta2AR agonist	KKLEB cytotox
COc1cccc(C(=O)N2CCC[C@H]2C(=O)N2CCC[C@H]2C(=O)NCc2ccncc2)c1	.	5	.	.	.	.
Clc1ccc(CSc2nc3ccncc3[nH]2)cc1	-4	-126	-25	-137	-14	-59*
OC(CSc1nnnn1-c1ccccc1)Cn1c2ccccc2c2ccccc21 (stereo unspecified)	.	1	.	.	.	.
CC(C)C[C@@H]1COc2cccc(N3CCSCC3)c2S(=O)(=O)N1	.	-8	.	.	.	.
COc1ccc(Cn2c(-c3ccc(C)cc3)c[n+]3ccccc23)cc1	22	-6	78*	3	3	-8
CCCCCCCCCCCCCCCC[n+]1cccc2ccccc21	66*	94*	103*	104*	28	-68*
Cc1cccc(CN2CCC(n3nccc3NC(=O)CCCc3ccccc3)CC2)c1	-16	9	.	11	.	12
O=C(CCCN1C(=O)/C(=C/c2ccccc2Cl)SC1=S)N1CCCC1	5	59*	21	35	-8	-11
O=C(NCC(F)(F)F)C1C(=O)Nc2ccccc2C(=O)N1C1CCCC1 (stereo unspecified)	.	10	.	.	.	.
O=C(NCc1ccccc1)C(c1ccc(-c2ccccc2)cc1)n1c(=O)c(-c2cc3ccccc3[nH]2)nc2ccccc21 (stereo unspecified)	.	-51	.	.	.	.
CCOC(=O)CC1(C)c2nc(NC(C)=O)sc2Cc2sc(NC(C)=O)nc21	-12	-91	.	-53	.	-2
Nc1c(Cl)c(Cl)nc(C(=O)OCC(=O)NCc2ccccc2)c1Cl	2	-2	7	15	-4	-7
CC(Cl)C(=O)N1c2ccccc2CCc2ccccc21 (stereo unspecified)	-4	20	-6	26	-4	-10
O=C(Nc1ccc2c(c1)OCCO2)C(C1CC1)N1CCN(c2ccc(F)cc2)CC1 (stereo unspecified)	6	6	.	-3	.	-20
N#Cc1ccc(S(=O)(=O)N2CCCCC2c2cc(C(=O)Nc3cccc4c3CCCC4)no2)cc1 (stereo unspecified)	-6	-4	.	7	.	3
COc1nc(Nc2nc3ccccc3c(=O)[nH]2)nc2ccc(C)cc12	48	-41	26	98*	11	0
CSc1nc(NCCN(C)C)c2sc3nc(-c4ccco4)c4c(c3c2n1)CCC4	4	19	-4	106*	-1	3
CCN1C(N(C)CCc2c[nH]c3ccccc23)=N[C@@H](c2cccc(C(F)(F)F)c2)C(C(=O)OC)=C1C	23	7	-6	111*	37	-24
CCCN1CCN(CCCNC(=S)Nc2ccc3nc(N4CCN(CC)CC4)cc(C)c3c2)CC1	25	12	-13	4	18	-10
CCN(CC)c1ccc(C(=C2C=CC(=[N+](CC)CC)C=C2)c2ccc(N(CC)CC)cc2)cc1	92*	97*	.	106*	82*	-101*
O=C(Nc1ccc(N2CCN(c3ccc(O)cc3)CC2)cc1)Oc1ccccc1	-4	-28	-4	7	-5	-6
Cc1ccc(C(=O)N/C(=C/c2ccc(-c3ccc([N+](=O)[O-])cc3)o2)C(=O)NCCCN(C)C)cc1	-1	-8	15	109*	-91	-10
Cc1c(C(=O)OCc2ccccc2)[nH]c2c1C(=O)CC(c1ccco1)C2 (stereo unspecified)	57*	-28	18	-7	12	-30
